Drawing on PubChem BioAssay (EPA / NIEHS), this text covers outcome and AC50 for 19 compounds.

Values joined by “and” are separate entries in the source; they are usually repeats but may differ in a detail not shown here. Equal values may be shown once. Results filed as inconclusive are left out. More than one record can exist for a structure, and the calls need not agree. Active and inactive are the calls of the source. The calls were made as follows, unless noted: active = hit-call score of the fitted dose curve at least 0.9, where 1 is the maximum; inactive = score below 0.9.

Read-out in experiment [1]: Monocyte Chemoattractant Protein-1 (MCP1), CCL2 (gene 6347)
Nature of the experiment: BSK_SAg_MCP1: BioMAP Diversity Plus: SAg Assay for Monocyte Chemoattractant Protein-1 (MCP1) Biomarker Activity (AID 2283090). The conditions noted are these: primary human HUVEC with PBMC; actives raise or lower the signal. In outline:
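MCP-1 levels in the endothelial–PBMC SAg co-culture were quantified by ELISA at 24 h post-dosing; both increases and decreases versus DMSO scored. Cytotoxicity monitored by SRB total protein in parallel cultures.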

Read-out in experiment [2]: E-selectin (Homo sapiens) (UniProt P16581)
Nature of the experiment: BSK_SAg_Eselectin: BioMAP Diversity Plus: SAg Assay for Eselectin Biomarker Activity (AID 2283091). To be noted: primary human HUVEC with PBMC; actives raise or lower the signal. The gist of the method: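 Endpoint values derive from bidirectional fitting relative to DMSO, using ELISA-measured E-selectin in a human vascular co-culture (umbilical vein endothelium plus PBMC) sampled 24 h after dosing.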

Read-out in experiment [3]: Monokine induced gamma interferon (MIG), CXCL9 (gene 4283)
Nature of the experiment: BSK_SAg_MIG: BioMAP Diversity Plus: SAg Assay for Monokine induced gamma interferon (MIG) Biomarker Activity (AID 2283092). The conditions noted are these: primary human HUVEC with PBMC; actives raise or lower the signal. The gist of the method:
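Endothelial cells and PBMC were co-cultured, exposed to test chemicals, and sampled 24 h later. MIG was measured by ELISA, and responses were fitted in both directions relative to DMSO.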

The nature of experiment [4]: BSK_SAg_PBMCCytotoxicity: PBMC Cytotoxicity Assessment in the BioMAP Diversity Plus: SAg Assay (AID 2283093).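 Also: PBMC viability measured as Alamar Blue reduction fluorescence at 546/580 nm; fitted both ways against DMSO so a hit may be loss or gain of signal.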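 As to AC50: PBMC superantigen activated with SEB plus TSST-1 one hour after compound addition.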 The conditions noted are these: primary human HUVEC with PBMC. In outline:
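HUVEC/PBMC co-culture; PBMC exposed to chemical 1 h before SEB and TSST-1 activation (20 ng/mL each), incubated 90 h, then Alamar Blue 6 h, fluorescence 546/580 nm. Bidirectional fit versus DMSO baseline.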

Read-out in experiment [5]: Interleukin-8 (IL8), CXCL8 (gene 3576)
Kind of experiment: BSK_SAg_IL8: BioMAP Diversity Plus: SAg Assay for Interleukin-8 (IL8) Biomarker Activity (AID 2283094). To be noted: primary human HUVEC with PBMC; actives raise or lower the signal. The gist of the method:
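Human umbilical vein endothelial cells co-cultured with peripheral blood mononuclear cells; IL-8 measured by ELISA 24 h after chemical dosing. Bidirectional concentration-response fitting used DMSO as negative control and activity baseline.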

Experiment [6] in a line: BSK_SAg_Proliferation: Cell Proliferation Assessment in the BioMAP Diversity Plus: SAg Assay (AID 2283095).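 Also: relative cell number as total protein by SRB absorbance in sub-confluent culture.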 The conditions noted are these: primary human HUVEC with PBMC. The gist of the method: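 Human umbilical vein endothelial cells co-cultured with peripheral blood mononuclear cells; total protein measured by sulforhodamine B staining (0.1% SRB after 10% TCA fixation), absorbance at 560 nm, at 96 h. Bidirectional fit against DMSO baseline.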

The nature of experiment [7]: BSK_SAg_SRB: Viability Assessment in the BioMAP Diversity Plus: SAg Assay (AID 2283096).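 Also: cells read one day after compound addition; hits may be either gain or loss of signal compared with DMSO.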 To be noted: primary human HUVEC with PBMC. The gist of the method: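 Human umbilical vein endothelial cells co-cultured with PBMC, read 24 h after compound dosing. Total protein measured by sulforhodamine B staining (0.1% SRB after 10% TCA fixation, absorbance 560 nm); bidirectional fit versus DMSO baseline.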

For experiment [8], the target named is human CYP1A1, CYP1A1 (gene 1543) (UniProt P04798). Kind of experiment: NVS_ADME_hCYP1A1: NovaScreen (NVS) CYP450-related Enzyme Activity (ADME) Assay for human CYP1A1 (AID 2283100; active = hit-call score of the fitted dose curve at least 0.9, where 1 is the maximum). In outline: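 Inhibition of recombinant CYP1A1 turnover was assessed fluorometrically in a biochemical format 1 h after compound exposure. Testing began at 10 uM in duplicate and progressed to concentration series reaching 20 uM, with on-plate positive and negative controls.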

Experiment [9] addresses human CYP2B6, CYP2B6 (gene 1555) (UniProt P20813). Kind of experiment: NVS_ADME_hCYP2B6: NovaScreen (NVS) CYP450-related Enzyme Activity (ADME) Assay for human CYP2B6 (AID 2283101; active = hit-call score of the fitted dose curve at least 0.9, where 1 is the maximum). In outline:
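Cell-free recombinant enzyme assay with a fluorogenic substrate; fluorescence intensity read 1 hour after dosing. Loss of signal relative to acetonitrile negative control indicates inhibition. Primary screen run in duplicate at 10 uM, actives then tested in concentration series.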

Experiment [10] concerns the target human CYP2C9, CYP2C9 (gene 1559) (UniProt P11712). Kind of experiment: NVS_ADME_hCYP2C9: NovaScreen (NVS) CYP450-related Enzyme Activity (ADME) Assay for human CYP2C9 (AID 2283108; active = hit-call score of the fitted dose curve at least 0.9, where 1 is the maximum). In outline:
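Recombinant human CYP2C9 expressed in SF9 cells, fluorogenic substrate, fluorescence read 0.75 h after dosing. Chemicals first run in duplicate at 10 uM, with actives followed in concentration series; loss of signal versus acetonitrile baseline.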

Experiment [11] has as its target Cytochrome P450 3A4 (Homo sapiens) (UniProt P08684). Kind of experiment: NVS_ADME_hCYP3A4: NovaScreen (NVS) CYP450-related Enzyme Activity (ADME) Assay for human CYP3A4 (AID 2283110; active = hit-call score of the fitted dose curve at least 0.9, where 1 is the maximum). In outline: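 Cell-free recombinant enzyme expressed in insect cells; fluorescent substrate turnover read after 0.33 h, acetonitrile as negative control. Primary screen in duplicate at 10 uM, actives then tested in concentration series.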

The target of experiment [12] is Cytochrome P450 2C19 (Homo sapiens) (UniProt P33261). Kind of experiment: NVS_ADME_hCYP2C19: NovaScreen (NVS) CYP450-related Enzyme Activity (ADME) Assay for human CYP2C19 (AID 2283113; active = hit-call score of the fitted dose curve at least 0.9, where 1 is the maximum). In outline: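 Biochemical CYP2C19 inhibition screen: insect-cell recombinant protein plus fluorescent substrate, 1 h, fluorescence intensity. Acetonitrile defined baseline activity. Single 10 uM concentration in duplicate, with concentration-response follow-up for actives.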

E-selectin (Homo sapiens), sequence (P16581 whole entry, looked up): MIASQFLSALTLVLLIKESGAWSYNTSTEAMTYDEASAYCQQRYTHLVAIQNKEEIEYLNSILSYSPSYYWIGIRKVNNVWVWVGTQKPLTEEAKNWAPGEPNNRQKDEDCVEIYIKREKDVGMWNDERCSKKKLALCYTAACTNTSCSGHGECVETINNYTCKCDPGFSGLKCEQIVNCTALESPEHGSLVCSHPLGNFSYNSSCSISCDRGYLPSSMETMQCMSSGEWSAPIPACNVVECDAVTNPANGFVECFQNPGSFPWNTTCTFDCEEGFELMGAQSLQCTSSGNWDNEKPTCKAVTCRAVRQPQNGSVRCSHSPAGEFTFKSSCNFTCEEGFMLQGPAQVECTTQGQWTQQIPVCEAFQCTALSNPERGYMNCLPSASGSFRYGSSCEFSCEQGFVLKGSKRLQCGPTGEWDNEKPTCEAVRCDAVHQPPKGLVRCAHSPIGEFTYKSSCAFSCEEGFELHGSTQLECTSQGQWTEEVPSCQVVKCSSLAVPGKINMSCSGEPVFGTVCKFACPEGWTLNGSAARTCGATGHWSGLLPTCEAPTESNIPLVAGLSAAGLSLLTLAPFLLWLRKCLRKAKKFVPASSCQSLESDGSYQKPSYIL
human CYP2B6, CYP2B6 (gene 1555), sequence (P20813 whole entry, looked up): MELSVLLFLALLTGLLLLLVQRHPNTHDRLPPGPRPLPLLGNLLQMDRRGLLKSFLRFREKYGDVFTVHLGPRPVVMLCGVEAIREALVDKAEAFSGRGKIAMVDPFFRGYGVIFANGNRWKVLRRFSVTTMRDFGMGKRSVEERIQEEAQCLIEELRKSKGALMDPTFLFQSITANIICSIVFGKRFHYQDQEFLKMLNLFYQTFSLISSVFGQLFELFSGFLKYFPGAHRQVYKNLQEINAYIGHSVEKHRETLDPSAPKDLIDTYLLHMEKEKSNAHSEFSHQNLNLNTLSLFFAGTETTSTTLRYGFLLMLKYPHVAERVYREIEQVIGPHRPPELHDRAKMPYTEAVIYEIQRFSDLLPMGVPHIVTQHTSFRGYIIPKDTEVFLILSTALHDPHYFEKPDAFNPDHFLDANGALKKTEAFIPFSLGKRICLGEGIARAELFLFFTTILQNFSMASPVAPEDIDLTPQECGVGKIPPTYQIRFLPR
Cytochrome P450 3A4 (Homo sapiens), sequence (P08684 whole entry, looked up): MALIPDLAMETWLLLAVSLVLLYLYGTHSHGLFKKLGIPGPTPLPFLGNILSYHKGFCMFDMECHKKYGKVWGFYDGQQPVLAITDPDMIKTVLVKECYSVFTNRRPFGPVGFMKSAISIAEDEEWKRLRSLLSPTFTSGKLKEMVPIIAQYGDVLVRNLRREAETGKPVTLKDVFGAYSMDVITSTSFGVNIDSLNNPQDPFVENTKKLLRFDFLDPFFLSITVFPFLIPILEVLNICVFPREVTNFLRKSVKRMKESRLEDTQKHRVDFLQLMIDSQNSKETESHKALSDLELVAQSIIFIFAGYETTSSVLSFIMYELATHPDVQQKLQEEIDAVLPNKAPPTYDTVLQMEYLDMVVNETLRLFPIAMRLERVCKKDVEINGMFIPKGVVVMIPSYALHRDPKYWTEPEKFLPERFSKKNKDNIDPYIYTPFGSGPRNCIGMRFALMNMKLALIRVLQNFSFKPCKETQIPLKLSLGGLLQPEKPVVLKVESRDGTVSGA
human CYP1A1, CYP1A1 (gene 1543), sequence (P04798 whole entry, looked up): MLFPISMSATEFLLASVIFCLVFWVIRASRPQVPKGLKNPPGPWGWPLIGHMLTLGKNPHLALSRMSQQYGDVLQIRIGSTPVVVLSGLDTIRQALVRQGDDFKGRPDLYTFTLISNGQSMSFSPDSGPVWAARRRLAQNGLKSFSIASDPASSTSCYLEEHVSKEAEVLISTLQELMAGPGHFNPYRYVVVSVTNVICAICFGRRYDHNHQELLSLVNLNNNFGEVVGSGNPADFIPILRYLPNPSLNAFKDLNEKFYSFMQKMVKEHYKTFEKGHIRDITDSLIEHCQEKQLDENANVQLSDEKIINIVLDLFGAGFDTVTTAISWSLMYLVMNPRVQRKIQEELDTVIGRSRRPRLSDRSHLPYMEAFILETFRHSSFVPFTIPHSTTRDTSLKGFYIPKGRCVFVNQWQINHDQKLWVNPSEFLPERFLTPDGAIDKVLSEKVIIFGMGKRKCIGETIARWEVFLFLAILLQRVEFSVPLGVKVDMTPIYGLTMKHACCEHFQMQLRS
human CYP2C9, CYP2C9 (gene 1559), sequence (P11712 whole entry, looked up): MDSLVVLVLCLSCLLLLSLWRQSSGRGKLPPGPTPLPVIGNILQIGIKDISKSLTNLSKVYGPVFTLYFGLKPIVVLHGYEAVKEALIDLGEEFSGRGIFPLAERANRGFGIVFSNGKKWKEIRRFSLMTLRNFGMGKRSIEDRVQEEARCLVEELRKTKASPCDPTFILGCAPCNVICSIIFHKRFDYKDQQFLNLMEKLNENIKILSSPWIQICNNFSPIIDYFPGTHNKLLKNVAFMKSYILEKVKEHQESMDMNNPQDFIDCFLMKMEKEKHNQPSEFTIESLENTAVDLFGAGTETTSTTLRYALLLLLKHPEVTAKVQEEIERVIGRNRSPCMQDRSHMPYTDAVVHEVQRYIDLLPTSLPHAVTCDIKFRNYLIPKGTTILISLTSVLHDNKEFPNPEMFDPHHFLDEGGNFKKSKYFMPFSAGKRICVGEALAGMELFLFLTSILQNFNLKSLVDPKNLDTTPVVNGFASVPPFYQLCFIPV

Consider `FC(F)(F)C(F)(C(F)(F)F)C(F)(F)C(F)(F)CC1CO1` (stereo not drawn), for which the result in experiment [1], in experiment [2], in experiment [3], in experiment [4], in [5] and in experiment [6] was inactive. Besides, in [7], the outcome was inactive.

Take `CCOP(=S)(OCC)SCS(=O)(=O)CC`: the result in experiment [1], in experiment [2], in experiment [3], in [4], in experiment [5] and in experiment [6] was inactive. The outcome in [7] was inactive.

For `O=C(O)C(F)(F)OC(F)(F)C(F)(F)OC(F)(F)C(=O)O`, the result in experiment [1], in [2], in [3], in [4], in [5] and in experiment [6] was inactive. In addition, the outcome in [7] was inactive.

Usually AC50 stands for the concentration giving half of the maximal activity seen. Take `CC(C)(C)c1ccccc1OP(=O)(Oc1ccccc1)Oc1ccccc1`: the AC50 in experiment [1] is 27.7 µM (active); in experiment [2], 20 µM (active); in experiment [3], 34.6 µM (active); in [4], 33.2 µM (active); in experiment [5], 20 µM (active); in experiment [6] it was 10.8 µM (active). Moreover, in experiment [7], the AC50 is 30.7 µM (active).

For the compound `O=C(O)C(F)(F)C(F)(F)C(=O)O`, the result in experiment [1], in experiment [2], in [3], in [4], in [6] and in experiment [7] was inactive.

Turning to `OCC(F)(F)OC(F)(F)C(F)(F)OC(F)(F)C(F)(F)OC(F)(F)CO`, the AC50 was 10.3 µM (active) in experiment [1]; 38.3 µM (active) and 42.9 µM (active) in experiment [2]. The result in experiment [1], in experiment [3], in experiment [4], in experiment [6] and in [7] was inactive.

With `N#Cc1cc([N+](=O)[O-])ccc1N`, the result in experiment [1], in experiment [2], in [3], in [4], in experiment [5] and in experiment [6] was inactive. Moreover, the outcome in [7] was inactive.

With `CSC(C)(C)C=NO`, the result in [1], in experiment [2], in [3], in [4], in experiment [5] and in [6] was inactive. Besides, the outcome in experiment [7], in experiment [8], in [9], in experiment [10], in experiment [11] and in experiment [12] was inactive.

`OCC(F)(F)OC(F)(F)C(F)(F)OC(F)(F)C(F)(F)OC(F)(F)F`: the AC50 in experiment [1] is 45.9 µM (active) and 24.8 µM (active); in [2], 39.4 µM (active) and 45.2 µM (active); in experiment [4] it was 15.3 µM (active) and 21.2 µM (active); in experiment [5], 43.9 µM (active) and 43.4 µM (active); in experiment [6] it was 39 µM (active) and 21 µM (active); in experiment [7], 30 µM (active). In addition, the outcome in experiment [3] and in [7] was inactive.

As for `ClC(Cl)(Cl)c1ccccc1`, the result in experiment [1], in experiment [2], in experiment [3], in [4], in experiment [6] and in [7] was inactive.

As to `[N-]=[N+]=[N-]`, the outcome in experiment [1], in experiment [2], in experiment [3], in experiment [4], in experiment [5] and in [6] was inactive. Besides, the outcome in experiment [7] was inactive.

Turning to `C=CC(=O)OCC(F)(F)C(F)F`, the concentration at half-maximal activity (AC50) in experiment [1] was 34.3 µM (active) and 20.4 µM (active); in [2], 30.4 µM (active) and 17.6 µM (active); in experiment [3], 53.5 µM (active) and 45.4 µM (active); in [4], 15.1 µM (active); in [5] it was 20.7 µM (active) and 9.88 µM (active); in experiment [6], 13.4 µM (active) and 6.25 µM (active). The result in experiment [4] and in [7] was inactive.

Turning to `c1ccc(OP(Oc2ccccc2)Oc2ccccc2)cc1`, the outcome in experiment [1], in experiment [2], in experiment [3], in [4], in experiment [5] and in experiment [6] was inactive. In experiment [7], the outcome was inactive.

Regarding `COCCOCCO`, the outcome in [1], in experiment [2], in experiment [3], in [4], in experiment [5] and in experiment [6] was inactive. For the same compound, the outcome in experiment [7] was inactive.

As for `Nc1ccc([N+](=O)[O-])cc1Cl`, the outcome in experiment [1], in [2], in [3], in [4], in [6] and in experiment [7] was inactive.

Regarding `CC(Cc1ccc(OCC(=O)O)cc1)NCC(O)c1csc(C(F)(F)F)n1` (stereo not drawn), the outcome in experiment [1], in [2], in experiment [3], in experiment [4], in experiment [5] and in experiment [6] was inactive. Also, the outcome in experiment [7] and in experiment [12] was inactive.

Turning to `CCCCC(CC)COC(=O)c1c(Br)c(Br)c(Br)c(Br)c1C(=O)OCC(CC)CCCC` (stereo not drawn), the outcome in [1], in [2], in experiment [3], in [4], in [5] and in experiment [6] was inactive. The outcome in experiment [7] was inactive.

Consider `Nc1cc2c3c(c1)C(c1ccccc1)=N[C@@H](NC(=O)c1cccnc1)C(=O)N3CC2`, for which the result in [1], in experiment [3], in [4], in [5], in experiment [6] and in [7] was inactive. Also, the concentration at half-maximal activity (AC50) in experiment [2] was 1.12 µM (active).

`NC(=O)C(F)(F)C(F)(F)F`: the outcome in experiment [1], in experiment [2], in [3], in experiment [4], in [5] and in [6] was inactive. In addition, the outcome in experiment [7] was inactive.
